Compound activity as filed in PubChem BioAssay.
MazF activator: activators of E. coli MazEF toxin-antitoxin RNase; P0AE70; FAM/BHQ RNA-DNA oligo cleavage fluorescence, 5 h; activation, % at 20 µM; 0.32% of 350,000 active; AID 504720; in the data active = activation above about 50%
BoNT A protease: blocks Botulinum neurotoxin A light chain protease; multiplex microsphere protease substrate cleavage, flow cytometry; inhibition, % at 10 µM; 0.17% of 360,000 active
Bead autofluor: compound fluorescence in toxin protease inhibitor counterscreen; AID 624483; compound autofluorescence counterscreen, microsphere flow cytometry; active compounds read high; fluorescence intensity (no concentration beside the values); 3.1% of 360,000 active; in the data active = fluorescence intensity above about 16000; inconclusive = no clear call, values can overlap the other calls
BoNT F protease: blocks Botulinum neurotoxin F light chain protease; Multiplex microsphere protease cleavage assay, flow cytometry; AID 588497; inhibition, % at 10 µM; 0.22% of 360,000 active; in the data active = inhibition above about 35%, passing the limit was not always enough; inconclusive = no clear call, values can overlap the other calls
Anthrax LF prot: inhibitors of Bacillus anthracis lethal factor protease | AID 588501 | 0.12% of 360,000 active | inhibition, % at 10 µM | P15917 | multiplex microsphere protease cleavage assay, LF
Target sequence (P15917 whole entry, looked up): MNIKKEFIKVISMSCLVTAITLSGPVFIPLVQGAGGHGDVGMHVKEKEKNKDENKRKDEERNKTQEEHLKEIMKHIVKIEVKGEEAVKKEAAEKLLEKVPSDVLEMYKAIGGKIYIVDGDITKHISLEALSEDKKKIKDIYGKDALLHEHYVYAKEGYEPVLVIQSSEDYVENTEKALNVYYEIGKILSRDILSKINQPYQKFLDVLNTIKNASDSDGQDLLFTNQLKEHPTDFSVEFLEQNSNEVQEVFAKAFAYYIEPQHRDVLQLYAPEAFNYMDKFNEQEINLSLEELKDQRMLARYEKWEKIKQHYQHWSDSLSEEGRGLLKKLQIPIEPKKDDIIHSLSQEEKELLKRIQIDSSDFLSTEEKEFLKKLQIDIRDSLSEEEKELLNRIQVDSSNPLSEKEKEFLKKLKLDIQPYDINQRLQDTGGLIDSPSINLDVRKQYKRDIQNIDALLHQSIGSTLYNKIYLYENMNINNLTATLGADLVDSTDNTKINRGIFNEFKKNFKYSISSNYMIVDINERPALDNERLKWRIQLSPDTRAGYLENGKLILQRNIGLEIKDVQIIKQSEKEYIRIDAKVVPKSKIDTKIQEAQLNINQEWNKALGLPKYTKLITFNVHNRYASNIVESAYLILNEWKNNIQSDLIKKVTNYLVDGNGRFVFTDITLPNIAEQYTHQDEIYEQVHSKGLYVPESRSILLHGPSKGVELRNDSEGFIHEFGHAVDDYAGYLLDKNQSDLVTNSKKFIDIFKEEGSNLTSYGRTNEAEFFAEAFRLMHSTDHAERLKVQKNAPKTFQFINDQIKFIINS
PfHsp40 rescue: restores yeast growth despite PfHsp40 toxicity; growth rescue, % at 12.5 µM; AID 504582; 0.68% of 340,000 active; S. cerevisiae expressing PfHsp40, growth rescue, ATP luminescence; in the data active = growth rescue above about 28%, passing the limit was not always enough; inconclusive = no clear call, values can overlap the other calls;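 also: yeast W303a lacking pdr1 and pdr3 grown in galactose medium; growth measured after three days at 30 °C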
Each line names hits and unclear results; the compound was inactive in the other large screens. Hits are enriched below; roughly 4.3% of the tested compounds scored in any of these assays. Rule as the data show it, unless noted: active = inhibition above about 30%; inconclusive = no clear call, values can overlap the other calls; inactive = below that.

C=CCn1c(CCNC(=O)c2cccs2)nnc1SCC(=O)c1ccc(Br)cc1	Bead autofluor 20927
O=C(N/N=C/c1c(O)n(-c2ccc(Cl)cn2)c(=O)c2ccccc12)c1ccncc1	PfHsp40 rescue 29
O=C(OCc1cccc(F)c1)c1ccc2c(c1)-c1ccccc1C2=O	Bead autofluor 22813
COCC1CCN(C(=O)c2cc(COc3cc(C)c(Cl)c(C)c3)on2)C1 (stereo not drawn)	none
CCc1nc(SCc2nc3ccccc3[nH]2)c2oc3ccccc3c2n1	Bead autofluor 17511, PfHsp40 rescue 41
CCCNC(=O)C1(C)CCCN(C(=O)c2ccc(C)c(F)c2)C1 (stereo not drawn)	none (no result: MazF activator, PfHsp40 rescue)
COc1ccc(C)cc1S(=O)(=O)N(CC(=O)NCc1ccc(Cl)cc1)Cc1ccccc1	Bead autofluor 22998
COc1cc(C2/C(=C(\O)c3ccc4c(c3)CC(C)O4)C(=O)C(=O)N2CCCn2ccnc2)cc(OC)c1OC (stereo not drawn)	none
Cc1ccc2nc(SCCC#N)nc(C)c2c1	none
Cc1ccccc1Cn1ccc(NC(=O)c2cc3nc(-c4ccco4)cc(C(F)(F)F)n3n2)n1	none
Cn1ccc(NC(=O)Nc2cccc([N+](=O)[O-])c2)n1	none
CN(C)c1ccc(C=Nc2ccc(N(C)C)cc2)cc1	none
O=C(Nc1cc(Cl)cc(Cl)c1)C1CCCC1	BoNT F protease inconclusive, PfHsp40 rescue 69.9
CC1CCN(C(=O)CSc2nnc(CN3CCOCC3)n2-c2ccccc2)CC1	Bead autofluor 21833
CCCCC/C=C/C1=CC(=O)C[C@H](c2ccc(OC)cc2)C1	PfHsp40 rescue 44.0
O=C(CCc1ccc(S(=O)(=O)NCCc2ccccc2)cc1)N1CCN(Cc2ccc3c(c2)OCO3)CC1	Bead autofluor 21187 (no result: MazF activator)
O=C(CN(C(=O)CCC(=O)Nc1nccs1)c1ccc(F)cc1)NCc1ccc(F)cc1	none
Cc1cc(C(=O)Nc2nc(-c3ccccn3)cs2)ccc1[N+](=O)[O-]	PfHsp40 rescue 73
CN(Cc1ccccc1)C(=O)c1ccc(NC(=O)Cc2cccc(NC(=O)C3CCCN(C(=O)C4CCCC4)C3)c2)cc1 (stereo not drawn)	none
CC(C)C(=O)N1CCN(c2ccccc2NC(=S)NC(=O)/C=C/c2ccco2)CC1	none
CN(CCc1ccccn1)Cc1ccc(Cl)c(Cl)c1	BoNT F protease inconclusive
CN(Cc1ccon1)C(=O)CC1C(=O)NCCN1CC1CCCCC1 (stereo not drawn)	none
CC(=NNC(=S)Nc1cccc(Cl)c1)c1ccccn1	BoNT F protease 62.8, Anthrax LF prot 41.1, PfHsp40 rescue inconclusive
CC(=O)c1c(C(C)=O)c(C)n(-c2ccc(O)cc2)c1C	Bead autofluor 21526
Cc1cc(C)nc(N2N=C(C(C)(C)C)CC2=O)n1	BoNT A protease inconclusive, Bead autofluor 23425
O=C(CNC(=O)c1cccc(Br)c1)NCCc1nc2ccccc2[nH]1	none
CCCCCCCC(=O)Oc1ccc(C(=O)Nc2cc(C)on2)cc1	none
Cc1nnc(NC(=O)CCN2C(=O)/C(=C\c3ccccc3)SC2=S)s1	none
CCOC(=O)N1CCN(C(=O)C2CCN(C(=O)c3ccccc3C)CC2)CC1	PfHsp40 rescue 703
COC(=O)c1nn(-c2ccc(Oc3ccccc3)cc2)c(=O)cc1O	none
CC(=O)c1ccc(NC(=S)Nc2cccc(Cl)c2C)cc1	none
COCCN(CC(=O)Nc1ccccc1C(F)(F)F)C(=O)/C=C/c1cc(Cl)c2c(c1)OCCO2	none
CCOc1ccccc1NC(=O)c1cc2ccccc2oc1=O	BoNT F protease 40
Cc1nc(N)nc(N)c1/C=C/C(C)(C)c1ccc(Cl)cc1	PfHsp40 rescue 151
COc1ccc(Cl)cc1-c1cc(C(=O)NCc2ccccc2)[nH]n1	none (no result: MazF activator, PfHsp40 rescue)
CCCCSc1nc(C)cc(SCC(=O)N/N=C/c2cccc(OC)c2O)n1	PfHsp40 rescue 104
CCN(CC)CCN1C(=O)c2ccccc2NC1c1ccc(F)cc1 (stereo not drawn)	none
O=C(CCSc1nccn1Cc1ccccc1)N1CCOCC1	Bead autofluor 20488
CCCCn1c(=N)n(CC(=O)c2ccco2)c2ccccc21	none
O=C1CCCCc2cc(O)c(O)cc21	none (no result: PfHsp40 rescue)
CC(C)Nc1nnc(SC(C)C(=O)NCc2ccc3c(c2)OCO3)s1 (stereo not drawn)	none
CSc1nc(N)nc(SCC(=O)C23CC4CC(CC(C4)C2)C3)c1C#N	Bead autofluor 19688
Cc1cnc(NC(=O)c2c(-c3ccccc3)noc2C)s1	none
Cc1ccc(C)c(NC(=O)CN(C)C(=O)CC2OC(=O)c3ccccc32)c1 (stereo not drawn)	none
CCOC(=O)C1=C(CSc2nccn2C)NC(=O)NC1c1cc(C)ccc1C (stereo not drawn)	BoNT A protease inconclusive, Bead autofluor 16485
Cc1cc(C)n(-c2nc3ccccc3c(=O)n2OCc2ccc(Cl)cc2)n1	BoNT A protease inconclusive, Bead autofluor 22331
Cc1ccccc1C(=O)NC1CCN(Cc2ccccc2)CC1	none
Cc1cc(Cl)cc(Br)c1OCCCN1C(=O)NC(C)(C)C1=O	Bead autofluor 20662
CCOc1ccc(Nc2ccc(N)c(S(=O)(=O)O)c2)cc1	none
COc1ccc(-n2sc3ccccc3c2=O)cc1	none (no result: PfHsp40 rescue)
CC1(C)CC(=O)C(C2(O)C(=O)N(Cc3ccccc3)c3ccccc32)CO1 (stereo not drawn)	BoNT A protease inconclusive, Bead autofluor 22533
CCOc1cccc(C2/C(=C(/O)c3ccc4c(c3)CC(C)O4)C(=O)C(=O)N2Cc2ccncc2)c1 (stereo not drawn)	none
N#Cc1ccc(-c2ccc(OCC(O)CN3CCCCC3)cc2)cc1 (stereo not drawn)	none
Cc1ccc(NC2=NC(c3ccc(O)cc3)n3c(nc(C)cc3=O)N2)cc1 (stereo not drawn)	BoNT A protease inconclusive, Bead autofluor 22829
CC(C)C[C@H](NC(=O)N1CC(=O)Nc2ccccc21)C(=O)N[C@@H](Cc1ccccc1)C(=O)O	none
CCOc1cc([C@H]2[C@@H]3CCCC[C@]3(O)CCN2CC(=O)NCc2ccco2)ccc1O	Bead autofluor 22611
CC(=O)NC(c1ccc(C)cc1)c1cc([N+](=O)[O-])c2cccnc2c1O (stereo not drawn)	PfHsp40 rescue 221
O=C(NCCN1CCN(c2ccccc2Cl)CC1)Nc1ccccc1	none
CC(=O)c1ccc(-n2c(=O)[nH]c(=O)c3c(N)c(C(=O)c4ccc(Cl)cc4)sc32)cc1	none
COC(=O)c1sc(-c2ccc(Cl)cc2)cc1NC(=O)CSCC(=O)O	none
COc1cccc(/C(O)=C2\C(=O)C(=O)N(c3ccccn3)C2c2cccc(OC)c2OC)c1 (stereo not drawn)	Bead autofluor 21089
Cc1cc(Nc2ccc(N(C)C)cc2)n2ncnc2n1	none
COc1ccccc1NC(=O)Cn1nc(Cc2cccnc2)c2ccccc2c1=O	none
COc1ccc(-c2nnc3ccc(SCC(=O)N4CCOCC4)nn23)cc1	none (no result: PfHsp40 rescue)
